High-throughput results (PubChem)
AID inh: Primary qHTS assay for inhibitors of Activation Induced Cytidine Deaminase (AID): AID signal | Single-stranded DNA cytosine deaminase (Homo sapiens), Q9GZX7 | AID deamination FRET fluorescence, UDG-coupled, 4 h | Potency, µM (titrated, usually from 115 µM), most hits filed as inhibitors | 0.32% of 91,000 active | AID 1347428, 2020; note: nearly all actives have a fitted effect of over 25% in size
Target sequence (Q9GZX7 whole entry, looked up): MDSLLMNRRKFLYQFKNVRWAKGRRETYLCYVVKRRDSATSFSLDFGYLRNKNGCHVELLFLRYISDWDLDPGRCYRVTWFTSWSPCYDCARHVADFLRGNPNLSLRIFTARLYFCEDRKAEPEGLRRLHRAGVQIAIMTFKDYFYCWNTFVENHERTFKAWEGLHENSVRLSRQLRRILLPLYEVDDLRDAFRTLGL
UDG counterscr: Primary qHTS assay for inhibitors of Activation Induced Cytidine Deaminase (AID): UDG Counterscreen signal; Uracil-DNA glycosylase; FRET deamination/UDG coupled assay, UDG read, 4 h; Potency, µM (titrated, usually from 115 µM), for the others: top-dose activity change, negative = inhibition, hits mostly inhibitors; 0.14% of 91,000 active; AID 1347430, 2020; note: nearly all actives have a fitted effect of over 65% in size
Numbers without * were called inactive; i = inactive; ? = inconclusive; ! = a repeat was not active. Most compounds without a hit are left out; they make up all but 0.4% or so of the library. Calls come from the whole dose curve; as a rule, active = well fitted curve in the direction sought with a large enough effect; inconclusive = small, poorly fitted or top-dose-only effect, or another doubt; inactive = no such curve, though single readings can be large; an effect the other way counts as inactive or inconclusive. % is set by controls: 0 for no effect and ±100 for the full control effect; potency is the fitted concentration of half-maximal effect.

SMILES	AID inh	UDG counterscr
NNc1cccc(S(=O)(=O)c2cccc(NN)c2)c1	?	45µM*
CC(C)NC[C@H](O)c1ccc(O)c(O)c1	79µM*!	-9%
COC(=O)CSc1sc(=O)sc1SC	i	2%
Cc1ccc(C)c(N2CCN(C(=O)C3CCN(Cc4nc(-c5cccc(Cl)c5)oc4C)CC3)CC2)c1	i	89µM*
O=C(CCNc1nc(Cl)nc2nc[nH]c12)NC1CC1	i	-11%
CCCCc1cc(=O)oc2cc(OCC(=O)Nc3ccc(C(N)=O)cc3)ccc12	i	10%
O=C(/C=C/c1ccco1)Nc1ccc(SC2CCCC2)cc1	i	5%
O=C1/C(=C/c2ccc(Cl)c(Cl)c2)C(c2ccccc2)Oc2ccccc21 (centres undefined)	i	-10%
CCCCOc1ccc(C(=O)C(CCC(CNC(C)(C)C)C(=O)c2ccc(OCCCC)cc2)CNC(C)(C)C)cc1 (centres undefined)	?	2%
Fc1ccc(-c2csc(-c3ccsc3)n2)cc1F	i	-10%
C=C(C)C1CCC2(COC(=O)CCC(=O)O)CC[C@]3(C)C(CCC4[C@@]5(C)CCC(OC(=O)CCC(=O)O)C(C)(C)C5CC[C@]43C)C12 (some centres undefined)	28µM*	8%
CN(C)CCCNc1cc(N2CCN(C3CCCCC3)CC2)c2noc3c2c1C(=O)c1ccccc1-3	40µM*	31%
Cc1ccc2oc(=O)cc(-c3cc4ccccc4o3)c2c1	i	-1%
COc1ccc(C(=O)COC(=O)Cc2c(F)cccc2Cl)cc1Br	i	-8%
Cc1nc(SCc2csc(Cc3ccc(Cl)cc3)n2)sc1CC(N)=O	i	-8%
CC(C)N(Cc1cnn(C)c1)S(=O)(=O)c1ccc(Cl)cc1	i	7%
COc1ccc(NC(=O)c2cc(Br)c(O)c(OC)c2)cc1NC(C)=O	i	-3%
COc1ccc(-c2csc(N3N=C(C)CC3c3cc(OC)c(OC)c(OC)c3)n2)cc1 (centres undefined)	?	89µM*
O=C(Nc1nonc1-c1ccc2c(c1)CCCC2)c1cc(=O)c2ccc(Br)cc2o1	20µM*	16%
COc1ccccc1/C=C(\C#N)c1nc2ccccc2[nH]1	i	2%
CC(C)(CNC(=O)NCc1nc2ccccc2s1)N1CCOCC1	i	3%
Cc1cc2oc(=O)cc(CN3CCN(c4ccccc4O)CC3)c2cc1Cl	i	1%
